The record followed here is PubChem BioAssay AID868 (SRMLSC, 2007).

The whole screen tested about 190,000 compounds, of which about 3,500 (1.8%) were called active. The list comes from a sample in which actives are over-represented; it also holds similar structures and randomly drawn compounds. A number with no mark means an inactive call.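 How the source made its calls: active means inhibition above a set limit, 3 SD over mean compound inhibition (cut at about 8.4% in these data); inactive means the rest.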

This assay in a line: RAM signaling blockers in budding yeast – dse1pr::URA3 reporter, 5-FOA selection, primary screen (AID 868).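 Further: 0% = DMSO-only wells with no growth and 100% = 10 µM 1-NA-PP1 full growth; inhibition rescues growth on 5-FOA so higher OD means more RAM inhibition.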 To be noted: S. cerevisiae dse1pr::URA3 reporter, 5-FOA growth OD615, 2 d; at 50 µM; active compounds read high; analog-sensitive cbk1-as2 kinase mutant strain.
For the compound `Cc1n[nH]c(=O)n1-c1ccc(C(C)C)cc1`, the inhibition – broadly, the change of the read-out against control, counted positive when it falls – was 0.86%.
To `Cc1ccc(S(=O)(=O)c2c(N)n(C)c3nc4ccccc4nc23)cc1` belongs 12.3% (active); to `C=CCn1c(CNC(=O)c2ccco2)nnc1SCC(=O)c1ccc(OC)cc1`, -1.14%; to `OCC(CO)(CO)NCc1ccc(-c2ccccc2)cc1`, 1.38%.
For the compound `COc1cc(CN(C)Cc2nc3cc(C(F)(F)F)ccc3c(=O)[nH]2)ccc1OC(F)F`, the inhibition is 2.67%.
For `COc1ccc(CCNC(=O)CC2SC(=Nc3cc(C)cc(C)c3)NC2=O)cc1OC` (stereo not drawn), the inhibition is 1.51%.
With `COc1ccc(C2CC(=O)n3c(nc4ccccc43)S2)cc1OC` (stereo not drawn), the inhibition is 3.3%.
Turning to `Cn1nnnc1-c1cc(Cl)cc(Cl)c1`, the inhibition was -0.86%.
To `COC(=O)c1nc(NC(=O)c2ccc(C(C)(C)C)cc2)n[nH]1` belongs -0.27%; to `COCc1c(C(=O)OCc2c(C)noc2C)oc2ccccc12`, 0.88%; to `CCOCCCNCc1cc(Br)ccc1OCC`, 1.92%.
Consider `Cn1c(-c2ccc(F)cc2)cnc1SCC(=O)NCc1ccco1`, for which the inhibition was 1.92%.
`CCOC(=O)c1cnc(-c2ccccc2)nc1Oc1ccc(C)cc1`: the inhibition is 6.51%.
On to `COc1ccc(NS(=O)(=O)c2ccc(NC(=O)c3ccc(N(C)S(C)(=O)=O)cc3)cc2)cc1`, for which the inhibition was 4.92%.
In the case of `O=C(/C=C/c1ccc2c(c1)OCO2)NCc1cn2cc(Cl)ccc2n1`, the inhibition was 3.64%.
As for `Cn1c(=O)c2c(ncn2CCc2ccccc2)n(C)c1=O`, the inhibition was 0.37%.
For `COC(=O)C(C)NC(=O)COc1ccc2ccccc2c1` (stereo not drawn), the inhibition is 1.01%.
On to `COc1ccc(O[C@H]2C=C[C@@H](c3ccccc3)O[C@@H]2CO/N=C/C[C@@H]2C=C[C@H](OC(C)=O)[C@@H](COC(C)=O)O2)cc1`, for which the inhibition was 13.9% (active).
Turning to `CC(C)c1csc(CN2CCC(CO)(Cc3ccccc3)CC2)n1`, the inhibition was 1.22%.
As to `CCOC(=O)c1cc2occc2n1CC(=O)NC1CCC(C)CC1` (stereo not drawn), the inhibition was 1.74%.
On to `Cn1c(N)c(C(=O)COC(=O)c2ccccc2NCc2ccco2)c(=O)n(C)c1=O`, for which the inhibition is 1.05%.
Consider `COc1ccc(C(=O)CSc2nc(C)cc(C)n2)cc1[N+](=O)[O-]`, for which the inhibition is 4.17%.
As for `CN(C)c1nnnn1-c1ccc(Cl)cc1`, the inhibition was -0.37%.
On to `CC(C)(C)NC(=O)COC(=O)c1cc(Br)ccc1Cl`, for which the inhibition is -0.13%.
Consider `Cc1nn(C)c(C(=O)NNC(=S)NC2CCCCC2)c1Cl`, for which the inhibition is 0.28%.
For the compound `CCOC(=O)c1c(C)nc2c(c1C)c(=O)oc1ccccc12`, the inhibition was 18.6% (active).
In the case of `CC1CC(C)(C)NC(=S)N1CCC(=O)N1CCN(Cc2ccccc2)CC1` (stereo not drawn), the inhibition is -0.49%.
Regarding `COc1ccccc1CNC(=O)CNC(=O)c1cn(-c2ccccc2OC)c(=O)c2ccccc12`, the inhibition was 1.48%.
Turning to `Cc1cccc(NS(=O)(=O)c2ccc(C)c(C(N)=O)c2)c1`, the inhibition was 0.63%.
With `O=C(/C=C/c1ccccc1)c1ccccc1O`, the inhibition was -0.67%.
In the case of `Cc1ccnc(NS(=O)(=O)c2ccc(NC(=O)c3ccc(S(=O)(=O)N(C)C)cc3)cc2)n1`, the inhibition was -0.41%.
As to `Cc1cc(=O)[nH]c(N/N=C/c2c(C)nn(-c3ccccc3Cl)c2Cl)n1`, the inhibition is 1.7%.
To `CC(C)(C)[C@H]1C=C(C(=O)NCc2ccccc2)O[C@@H](OCc2ccc(CO)cc2)C1` belongs 3.51%; to `CCC(=O)Nc1sc(C(=O)Nc2ccccc2)c(C)c1C(=O)OC`, -0.53%.
Turning to `CCOC(=O)c1sc2nc(CSCC(=O)OCc3ccc(C(=O)OC)o3)[nH]c(=O)c2c1C`, the inhibition was 12.6% (active).
Take `Cc1ccc(N2C(=O)C3CC3C2=O)cc1` (stereo not drawn): the inhibition was 0%.
With `COc1ccc(/C=C/C(=O)c2ccc(NS(=O)(=O)c3ccc(C)cc3)cc2)cc1O`, the inhibition is 11.1% (active).
`O=c1[nH]n2c(-c3ccccc3)nc(O)c2c2ccccc12`: the inhibition is 2.15%.
With `COc1ccc2c(CC(=O)OCC(=O)Nc3ccccc3[N+](=O)[O-])coc2c1`, the inhibition is 10% (active).
Take `Cc1cccc(C(=O)c2cccc(C)c2)c1`: the inhibition was 1.11%.
With `Cc1ccsc1C1C(C#N)=C(N)OC2=C1C(=O)CC(C)C2` (stereo not drawn) the figure was 2.12%; with `C#CCOCCOCCOCCNc1nc(N2CCN(C(=O)[C@H](C(C)C)n3cc(CCO)nn3)CC2)nc(N2CCN(C(=O)[C@H](C(C)C)n3cc(CCO)nn3)CC2)n1`, 1.36%; with `COc1cccc(-c2nn(C)c3sc(C(=O)N4CCN(c5ccccc5)CC4)cc23)c1`, 8.94% (active).
For `CCOC(=O)C(C)n1nc(-c2ccccc2)c2ccccc2c1=O` (stereo not drawn), the inhibition was 0.13%.
To `O=c1c2ccccc2c(-c2ccccc2)nn1Cc1ccccc1` belongs 6.51%; to `O=C(c1cc2c(s1)CCC2)N1CCN(c2ccccc2)CC1`, 4.37%; to `N#Cc1c(-c2ccc(F)cc2)nc(-c2ccccc2)[nH]c1=O`, 1.19%.
Take `C/C(=C\c1ccco1)C1Nc2cccc3cccc(c23)N1`: the inhibition was 8.69% (active).
Regarding `CCc1c(C)nc2c(OC)cccc2c1Cl`, the inhibition was 0.88%.
With `COC(=O)c1ccccc1Sc1c(/C=N/OCc2ccc(Cl)cc2)c(C(F)(F)F)nn1C`, the inhibition is 8.63% (active).
With `CC(=O)Nc1ccc(NC(=O)CSCc2cnn(-c3ccccc3)c2-n2cccc2)cc1` the figure was 0.44%.
In the case of `Cc1ccc(NC(=O)COc2ccc(-n3ccnc3)cc2)cc1Cl`, the inhibition is 19.6% (active).
As for `COc1ccc(/C=C/C(=O)c2ccc(OC)cc2O)cc1`, the inhibition is 8.82% (active).
For the compound `COC(=O)[C@@H](NC(=O)Nc1cc(Cl)ccc1C)C(C)C`, the inhibition is 1.68%.
Turning to `O=C(COC(=O)/C=C/c1cn(-c2ccccc2)nc1-c1cccnc1)Nc1ccc(Cl)cc1Cl`, the inhibition was 2.97%.
To `CN1CCN(c2ccc(S(=O)(=O)N3CCCCC3)cc2NC(=O)Cc2ccccc2F)CC1` belongs 1.32%; to `CCCSc1nc(NCc2ccco2)c2c3c(sc2n1)COC(C)(CC)C3` (stereo not drawn), 13.4% (active).
For `COc1ccc(-c2nn(-c3ccccc3)cc2/C=C\C(=O)Nc2ccc(C(=O)O)cc2)cc1`, the inhibition was 9.89% (active).
As for `CCCCOC(=O)Nc1sc2nc(C)cc(C)c2c1-n1cccc1`, the inhibition was 9.53% (active).
As for `COc1ccc(/C=C/C(=O)OCC(=O)Nc2cccc(Oc3ccccc3)c2)c(OC)c1`, the inhibition was 16.7% (active).
Consider `CCc1nnc(NS(=O)(=O)c2ccc(NC(=S)NC(=O)c3cccs3)cc2)s1`, for which the inhibition was 4.73%.
`CC(C(=O)NC1CCCC1)N(c1ccc(Oc2ccccc2)cc1)S(C)(=O)=O` (stereo not drawn): the inhibition is -0.13%.
With `COc1c(C)cc(C(=O)C2CCCN(S(=O)(=O)c3c(C)noc3C)C2)cc1C` (stereo not drawn), the inhibition was 5.32%.
As to `CCN1CCN(C(=O)c2ccc(CN(c3ccc(C)c(C)c3)S(C)(=O)=O)cc2)CC1`, the inhibition is 0.38%.
Turning to `CC(=O)NC(Cc1ccc(F)c(F)c1)C(=O)NC1CCN(C(=O)c2ccc(C)cc2)CC1` (stereo not drawn), the inhibition was 0.5%.
For the compound `CC(=O)Nc1ccc(Sc2ccccc2C(=O)N2CCCC2)cn1`, the inhibition is 1.82%.
As to `CCOC(=O)/C(N=Nc1cc(C(=O)O)cc(C(=O)O)c1)=C(\O)CCl`, the inhibition was 0%.
On to `Cc1noc(NS(=O)(=O)c2ccc(NC(=O)C34CCC(CC3)C4)cc2)c1C`, for which the inhibition is 2.19%.
With `CC(=O)Nc1ccn(Cc2c(F)cccc2Cl)n1`, the inhibition was 0.11%.
With `Cc1cc(NS(=O)(=O)c2ccccc2)no1`, the inhibition is 1.83%.
In the case of `Cc1onc(C(=O)NN)c1C(=O)N1CCN(C(c2ccccc2)c2ccccc2)CC1`, the inhibition is 0.14%.
With `O=C(Nc1cccc(C(F)(F)F)c1)c1cnccn1`, the inhibition was 3.61%.
Consider `O=C(O)CSc1nccc2ccccc12`, for which the inhibition is 0.52%.
`COc1ccccc1C1CC(=O)n2c(nc(-c3ccccc3)c2-c2ccccc2)S1` (stereo not drawn): the inhibition was 8.41% (active).
On to `C=CCOC(=O)C1=C(C)N=C2SCCC(=O)N2C1/C=C/c1ccccc1OC` (stereo not drawn), for which the inhibition was 1.62%.
With `COc1ccc(Cl)cc1NC(=O)CNc1ccccc1F`, the inhibition was -1.15%.
`Cc1ccc(C(=O)N/C(=C/c2cccs2)C(=O)NCC2CCCO2)cc1` (stereo not drawn): the inhibition is 0.13%.
Take `COc1cc(NC(=O)COC(=O)CSc2ccc3ccccc3c2)c(C)cc1[N+](=O)[O-]`: the inhibition is 2.2%.
With `NS(=O)(=O)c1ccc(NC(=S)NC(=O)c2cccnc2)cc1`, the inhibition is 0.14%.
For `CCc1ccc(/C=C2\SC(N3CCOCC3)=NC2=O)cc1`, the inhibition was 2.12%.
To `CN(C)c1ccc(C(=S)N2CCN(C(=S)Nc3ccc(Cl)cc3)CC2)cc1` belongs 4%.
With `CCN(CCn1cccn1)Cc1nc(-c2ccc(C(=O)OC)cc2)no1` the figure was 0.13%.
Turning to `O=C(Nc1ccc(Sc2ccc(Br)cc2)cc1)c1ccco1`, the inhibition was 9.42% (active).
For the compound `CCOc1ccc(C(=O)Nc2cccc(-c3ccc4nncn4n3)c2)cc1`, the inhibition is 3.23%.
With `CN1/C(=C\C(=O)c2cccnc2Cl)C(C)(C)c2ccccc21`, the inhibition was 0.13%.
To `COc1ccc(C2CC(c3cccs3)=NN2C(=O)CSc2nncs2)cc1OC` (stereo not drawn) belongs -0.13%.
With `CCCC(C(=O)n1nc(C)cc1C)C(NS(=O)(=O)c1ccc(C)cc1)c1ccccc1` (stereo not drawn), the inhibition was 11.7% (active).
With `O=C(CCC(=O)OCc1ccc(Cl)cc1)Nc1ccccc1` the figure was -0.63%.
`Cc1cc(C)c(NC(=S)N2CCCC2C(=O)O)c(C)c1` (stereo not drawn): the inhibition is -0.25%.
For `COc1ccc(C2CC(c3cccs3)=NN2C(=O)COC(=O)c2cc3ccccc3cc2O)cc1OC` (stereo not drawn), the inhibition is 4.23%.
As to `CCOC(=O)c1sc2nc(C)nc(SCC(N)=O)c2c1C`, the inhibition was 1.57%.
`CCNc1nc(-c2cc3ccccc3o2)cs1`: the inhibition is 2.09%.
As for `CS(=O)(=O)N1CCc2cc(C(=O)Nc3ccccc3)ccc21`, the inhibition is 3.82%.
Take `CC(=O)c1cc(-c2ccccc2)n(CC(=O)NC2CCCCC2)c1C`: the inhibition is 1.07%.
As to `CN(C)S(=O)(=O)c1ccc(NC(=O)COC(=O)c2n[nH]c3ccccc23)cc1`, the inhibition was 5.03%.
To `O=C(COc1ccccc1)NCc1ccc2c(c1)OCO2` belongs 3.27%.
For `CCCCc1nc(NCCN)c(C#N)c2c1CSC(C)(C)C2`, the inhibition is 1.35%.
Consider `Cc1ccc(Cl)cc1N1CCN(C(=O)c2cccc3c(=O)c(C)c(-c4ccccc4)oc23)CC1`, for which the inhibition is 8.43% (active).
